Assay outcomes: PubChem BioAssay, Sanford-Burnham Center for Chemical Genomics
TNAP Pi inh = human TNAP inhibition, phosphate detection. P05186. purified TNAP, pNPP, malachite green phosphate absorbance. inhibition, % at 20 µM. 21,000 tested, under 10 active. AID 614
TNAP pNPP inh = human TNAP inhibition, p-nitrophenol detection; 21,000 tested, under 10 active; purified TNAP, pNPP hydrolysis, absorbance 405 nm; inhibition, % at 20 µM; P05186;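 also: 0% = DMSO only wells and 100% = 1 mM levamisole wells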
* marks the source's active call; other numbers are inactive results. Not all results are given here.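 The calls were made as follows: active = inhibition above 50% at the 20 µM single-dose screen; inactive = the rest.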

SMILES	TNAP Pi inh	TNAP pNPP inh
CCN(CC)CCCN1C(=O)C(=O)/C(=C(/O)c2ccccc2)C1c1ccccn1 (stereo unspecified)	5	-1
O=C(Cn1cc(C(F)(F)F)ccc1=O)N1CCN(S(=O)(=O)c2ccccc2)CC1	6	4
CC(C)Oc1ccc(C2/C(=C(/O)c3ccc(F)cc3)C(=O)C(=O)N2CCCN(C)C)cc1 (stereo unspecified)	6	4
CCOC(=O)C1CCN(S(=O)(=O)c2cccc(-c3cn4cccc(C)c4n3)c2)CC1	8	2
NC(=O)CC(O)c1cccc(Cl)c1 (stereo unspecified)	2	8
CCOc1ccc(N(CC(=O)NC(C)(C)C)C(=O)c2ccco2)cc1	-5	4
O=C(COC(=O)c1cc(S(=O)(=O)N2CCOCC2)ccc1Cl)Nc1ccc2c(c1)OCO2	22	5
CC(C)c1nnc(NC(=O)CCC(=O)Nc2ccc(F)cc2)s1	8	2
O=C(CSc1nnc(NC(=O)c2ccco2)s1)NC1CCCCC1	5	-3
Cc1cc(S(=O)(=O)NCc2cccnc2)ccc1-n1cnnn1	18	3
COC(=O)c1cccc(CSc2nnc(C)s2)c1	10	7
CCOC(=O)N1CCN(c2ccc3nnnn3n2)CC1	8	5
CCCOc1cccc(C2C(C(=O)c3ccc(C)o3)=C(O)C(=O)N2CCCN(C)C)c1 (stereo unspecified)	-5	3
